Test results from the supplement of paper PMC6555819.

Assays:
Assay in all cases: PBM binding z-score (relative to random genomic background probes); higher = stronger binding; sequences stand for … in GC…GCGATTGACAGCGTAGAATGAAGG
[1] = tested on: FXR:RXRa (NR concentration 270 nM, RXRa partner concentration 90 nM)
Outline: (§1)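 For binding z-scores, the reference was random background probes on custom Agilent 4×180K protein-binding microarrays. These arrays were incubated 1 h with ligand-free nuclear receptor dimers in PBS pH 7.4, 2% milk, 0.02% Triton X-100, 1 mM DTT, 0.2 mg/mL BSA and 0.4 mg/ml salmon testes DNA. Fluorescence was scanned after antibody detection of each partner (one per run) and regression-normalized.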

[2] = tested on: LXRa:RXRa (NR concentration 270 nM, RXRa partner concentration 90 nM)
Outline: as §1

[3] = tested on: LXRa homodimer (NR concentration 270 nM)
Outline: as §1

[4] = tested on: LXRb:RXRa (NR concentration 270 nM, RXRa partner concentration 90 nM)
Outline: as §1

[5] = tested on: LXRb homodimer (NR concentration 270 nM)
Outline: as §1

[6] = tested on: PPARa:RXRa (NR concentration 270 nM, RXRa partner concentration 90 nM)
Outline: as §1

[7] = tested on: PPARg:RXRa (NR concentration 180 nM, RXRa partner concentration 90 nM)
Outline: as §1

[8] = tested on: PPARg:RXRa 270nM:90nM, anti-RXR (NR concentration 270 nM, RXRa partner concentration 90 nM)
Outline: as §1

[9] = tested on: PPARg:RXRa 30nM:10nM, anti-RXR (NR concentration 30 nM, RXRa partner concentration 10 nM)
Outline: as §1

[10] = tested on: PPARg:RXRa 90nM:30nM, anti-RXR (NR concentration 90 nM, RXRa partner concentration 30 nM)
Outline: as §1

GGACCGAGGGCAAAGTTGATAGCATCTGTCGACG
PBM binding z-score [1]: 1.12
PBM binding z-score [2]: 0.801
PBM binding z-score [3]: -0.42
PBM binding z-score [4]: 0.811
PBM binding z-score [5]: -0.953
PBM binding z-score [6]: 2.74
PBM binding z-score [7]: 3.41
PBM binding z-score [8]: 4.82
PBM binding z-score [9]: 2.42
PBM binding z-score [10]: 4.42

ATCGCTAGGTAAAGATAGTTCAGTGAATGCAAAT
PBM binding z-score [1]: -0.496
PBM binding z-score [2]: 3.12
PBM binding z-score [3]: -0.0972
PBM binding z-score [4]: 0.21
PBM binding z-score [5]: -0.672
PBM binding z-score [6]: -0.0926
PBM binding z-score [7]: 0.0549
PBM binding z-score [8]: -0.523
PBM binding z-score [9]: -0.376
PBM binding z-score [10]: -0.332

GCATAAAGGTAATACAAGGTGAAAGTCCGATTGT
PBM binding z-score [1]: 0.963
PBM binding z-score [2]: 4.21
PBM binding z-score [3]: 0.396
PBM binding z-score [4]: 1.65
PBM binding z-score [5]: -0.394
PBM binding z-score [6]: 2.06
PBM binding z-score [7]: 0.943
PBM binding z-score [8]: 1.72
PBM binding z-score [9]: 0.61
PBM binding z-score [10]: 0.948

GCATATAGGTAGTACAAGGTGAAAGTCCGATTGT
PBM binding z-score [1]: 1.03
PBM binding z-score [2]: 0.23
PBM binding z-score [3]: -0.159
PBM binding z-score [4]: 0.269
PBM binding z-score [5]: -0.562
PBM binding z-score [6]: 1.16
PBM binding z-score [7]: 0.674
PBM binding z-score [8]: 0.733
PBM binding z-score [9]: 0.197
PBM binding z-score [10]: 0.775

AGAATGAGGTTATCAAAGATCAGGGAAACGCTTG
PBM binding z-score [1]: 1.6
PBM binding z-score [2]: 5.08
PBM binding z-score [3]: -0.032
PBM binding z-score [4]: 2.44
PBM binding z-score [5]: -0.277
PBM binding z-score [6]: 3.13
PBM binding z-score [7]: 1.78
PBM binding z-score [8]: 1.69
PBM binding z-score [9]: 0.863
PBM binding z-score [10]: 1.53

CGTCCAAGGTCAATACTAGGTCAGTGAAAGCATT
PBM binding z-score [1]: 6.7
PBM binding z-score [2]: 5.42
PBM binding z-score [3]: 3.65
PBM binding z-score [4]: 4.71
PBM binding z-score [5]: 1.55
PBM binding z-score [6]: 5.33
PBM binding z-score [7]: 4.52
PBM binding z-score [8]: 4.7
PBM binding z-score [9]: 2.1
PBM binding z-score [10]: 3.73

CGCACTAGGTCAAGGACAGTGAATCTCCGCACGC
PBM binding z-score [1]: 3.09
PBM binding z-score [2]: 2.28
PBM binding z-score [3]: 0.266
PBM binding z-score [4]: 1.46
PBM binding z-score [5]: 0.1
PBM binding z-score [6]: 4.26
PBM binding z-score [7]: 6.58
PBM binding z-score [8]: 5.97
PBM binding z-score [9]: 3.25
PBM binding z-score [10]: 5.37

CGAACTAGGTCATCCAGGATAGTGAATACATTGA
PBM binding z-score [1]: 4.33
PBM binding z-score [2]: 2.51
PBM binding z-score [3]: 0.425
PBM binding z-score [4]: 2.22
PBM binding z-score [5]: -0.0288
PBM binding z-score [6]: 4.87
PBM binding z-score [7]: 7.49
PBM binding z-score [8]: 6.2
PBM binding z-score [9]: 3.48
PBM binding z-score [10]: 5.72

CGAACTAGGTCAAGGACAATGAATCTCCGCACGC
PBM binding z-score [1]: 3.47
PBM binding z-score [2]: 2.4
PBM binding z-score [3]: 0.0804
PBM binding z-score [4]: 1.37
PBM binding z-score [5]: -0.174
PBM binding z-score [6]: 4.72
PBM binding z-score [7]: 7.83
PBM binding z-score [8]: 6.69
PBM binding z-score [9]: 4.46
PBM binding z-score [10]: 6.15

ATATGTTGGTTAAGGGTCATTCAGGTTGGTTCGC
PBM binding z-score [1]: 4.33
PBM binding z-score [2]: 4.39
PBM binding z-score [3]: 2.88
PBM binding z-score [4]: 4.31
PBM binding z-score [5]: 1.83
PBM binding z-score [6]: 4.83
PBM binding z-score [7]: 6.96
PBM binding z-score [8]: 7.58
PBM binding z-score [9]: 6.29
PBM binding z-score [10]: 7.73

CGTCCGAGGTCAGCAGGTCAGTGAAAGCGACGTG
PBM binding z-score [1]: 6.67
PBM binding z-score [2]: 4.61
PBM binding z-score [3]: 0.517
PBM binding z-score [4]: 3.78
PBM binding z-score [5]: 0.00416
PBM binding z-score [6]: 5.44
PBM binding z-score [7]: 5.32
PBM binding z-score [8]: 5.3
PBM binding z-score [9]: 1.73
PBM binding z-score [10]: 4.16

CCTACTAGGTCAATGGTCAGCTAAAGCAGCTCGC
PBM binding z-score [1]: 3.38
PBM binding z-score [2]: 2.41
PBM binding z-score [3]: 0.529
PBM binding z-score [4]: 1.87
PBM binding z-score [5]: 0.47
PBM binding z-score [6]: 4.62
PBM binding z-score [7]: 8.83
PBM binding z-score [8]: 7.23
PBM binding z-score [9]: 6.92
PBM binding z-score [10]: 7.71
